HCV inh = blocks hepatitis C virus | Huh7.5.1 HCVcc-Cre infection, luciferase reporter, 44 h | Potency, µM (series often up to 41.8 µM), for the others: at the top dose activity change, negative = inhibition, actives largely listed as inhibitors | 3.4% of 340,000 active | AID 651820; further: potency means the concentration at half of the fitted maximal effect
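HCVcc-Cre virus at an moi near 0.5 was added right after compound to cells cultured 4 h from seeding (1,000 cells/well). Luciferase activity was determined 44 h later, 15 min after substrate addition at RT.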
HCMV inh = human cytomegalovirus inhibition; HFF cells, HCMV-luciferase reporter, 72 h; active compounds read low; activity change, negative = inhibition, % at 57.5 µM; 4.5% of 410,000 active; in the data active means activity change below about -60%; inconclusive means no clear call, values can overlap the other calls; inactive means above about -39%
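Inhibition of viral replication was scored as loss of reporter luminescence in HFFs infected with HCMV-luciferase (MOI 1 PFU/cell) for 72 h; compounds tested at 2 doses, normalized to buffer and Salinomycin controls.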
Sm TGR inh = blocks Schistosoma mansoni thioredoxin glutathione reductase; 3% of 360,000 active; Potency, µM (top dose mostly 114 µM), for the others: at the highest dose activity change, negative = inhibition, actives largely listed as inhibitors; purified TGR, DTNB reduction, TNB absorbance 405 nm; further: potency means the concentration at half of the fitted maximal effect; nearly all actives have a fitted effect of over 60% in size
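Kinetic colorimetric format: TGR-catalysed, NADPH-driven DTNB reduction monitored via TNB absorbance. Enzyme dispensed at 20 nM; compound exposure 15 min at room temperature before reaction start.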
Vaccinia Venus = inhibitors of vaccinia virus (Venus reporter). 0.46% of 330,000 active. Potency, µM (doses to about 36.5 µM), inactives show top-dose activity change, negative = inhibition, hits mostly inhibitors. AID 720580. Vaccinia virus Venus reporter expression, fluorescence; calls by dose curve; tested in A549 cells; further: potency means the concentration at half of the fitted maximal effect; nearly all actives have a fitted effect of over 30% in size
VACV mCherry inh = inhibitors of vaccinia virus infection (mCherry reporter signal); Vaccinia virus mCherry reporter infection, fluorescence; Potency, µM (series often up to 36.5 µM), for the others: top-dose activity change, negative = inhibition, usual class: inhibitors; 0.63% of 310,000 active; calls by dose curve; tested in A549 cells; further: potency means the concentration at half of the fitted maximal effect; nearly all actives have a fitted effect of over 35% in size
FMDV antiviral = foot and mouth disease virus antiviral activity | FMDV antiviral cell-based qHTS | Potency, µM (highest dose often 57.9 µM), for inactives: at the top dose activity change, negative = inhibition, hits mostly inhibitors | 1.2% of 410,000 active | AID 1159524; calls by dose curve; tested in HEK293T cells; further: read-out not given here; potency means the concentration at half of the fitted maximal effect; nearly all actives have a fitted effect of over 45% in size
* hit, by the source's call; i = inactive; ? = inconclusive; . = not tested or not shown; + = active, no number. A selection: hits, their analogues and other compounds. The true share with any hit is near 9.3%. Unless noted, the call rests on the fitted dose curve; in most records, active means well fitted curve in the direction sought with a large enough effect; inconclusive means small, poorly fitted or top-dose-only effect, or another doubt; inactive means no such curve, though single readings can be large; an effect the other way counts as inactive or inconclusive. On the % scale 0 is the no-effect control and ±100 the full control effect.

SMILES | HCV inh | HCMV inh | Sm TGR inh | Vaccinia Venus | VACV mCherry inh | FMDV antiviral
CC(=O)Nc1ccc(NC(=O)COC(=O)c2cc([N+](=O)[O-])ccc2N2CCOCC2)cc1 | -4% | 10 | -25% | -14% | 0% | -7%
COc1cccc(CNc2nc3cc(-c4ccccc4)sc3c(=O)n2C)c1 | . | -65* | . | -20% | i | 0%
CSC1=NC(C(Cl)(Cl)Cl)N=C(c2ccc(C)cc2)N1 (stereo unspecified) | ? | -71* | -15% | ? | -26% | -22%
COc1cccc(CNC(=O)Cc2csc(NC(=O)Nc3ccccc3OC)n2)c1 | 5.6µM* | -17 | 0% | -13% | 0% | -5%
C=CCNc1ncnc2c1[nH]c1ccc(C)cc12 | ? | -68* | -10% | ? | ? | .
Cc1ccc(Cl)cc1N1CCN(Cc2nc3c(c(=O)[nH]c(=O)n3C)n2Cc2ccccc2F)CC1 | ? | -77* | 2% | ? | ? | ?
COc1cccc(CNC(=O)CCNS(=O)(=O)c2ccc3c(c2)oc(=O)n3C)c1 | 23% | -27 | -6% | -9% | -1% | 0%
COc1ccc(NC(=O)CCn2nc(-c3ccc(Cl)cc3)c3ccccc3c2=O)cc1 | . | -3 | -4% | -23% | -19% | -3%
O=C1c2cccc3c(O)ccc(c23)C(=O)N1c1ccc(Cl)cc1 | 3% | -72* | 25µM* | 399% | -20% | 13µM*
Cc1ccc(C(=O)C2=C(O)C(=O)N(c3ncccn3)C2c2cccc(Cl)c2)o1 (stereo unspecified) | . | . | 11µM* | . | . | .
O=C(NCCOc1ccc(Cl)cc1)c1ccc2c(c1)OCCO2 | -26% | 10 | -14% | . | . | 29%
CCOC(=O)CSc1nc2ccc(N3CCOCC3)cc2c(=O)n1Cc1ccc2c(c1)OCO2 | 4µM* | . | -17% | . | . | .
O=C(Cn1ncc(Cl)c(Cl)c1=O)Nc1ccc2c(c1)OCO2 | ? | -102* | 45µM* | . | . | 35µM*
COc1ccc(-n2ncc(C(=O)N3CCOCC3)c2C2CCN(C(=O)OC(C)(C)C)CC2)cc1 | . | 0 | 3% | -9% | -10% | 7%
CCCCn1c(N)c(N(CCOC)C(=O)c2ccc(N3C(=O)CCC3=O)cc2)c(=O)[nH]c1=O | 4% | 12 | -1% | -7% | -13% | -15%
O=C(NC1CC1)c1ccc(CSCc2cccc(F)c2)o1 | ? | 50 | 35µM* | -15% | i | 1%
COc1ccc2nc(Cl)c(/C=N/Nc3ccccn3)cc2c1 | -24% | 28 | 0% | 4% | -8% | -6%
CCC(=O)Nc1nn(C)c2nc3c(C)cccc3cc12 | 10µM* | -3 | -15% | -20% | . | 12%
CCOC(=O)c1ccc(NC(=S)N(CCN(C)C)C(C)c2ccncc2)cc1 (stereo unspecified) | ? | -14 | 0% | . | . | 52%
O=C1/C(=C/c2ccc(F)cc2)SC(=S)N1CC(=O)N1CCCCC1c1cccnc1 (stereo unspecified) | ? | -83* | -10% | . | . | -1%
Cn1c(CCC(N)=O)nnc1SCC(=O)Nc1cc(S(=O)(=O)N2CCCC2)ccc1Cl | 16% | -23 | 0% | -7% | -10% | -8%
CN(C)c1ccc(NC(=S)NC23CC4CC(CC(C4)C2)C3)cc1 | 4µM* | ? | 8% | -13% | ? | 9%
CCOC(=O)N1CCN(Cc2nc3cc(NC(=O)c4ccc(OC)cc4)ccc3n2C(C)C)CC1 | . | -36 | 6% | ? | ? | 0%
C=C(C)C(=O)OC[C@@H]1CCC[N@+]2(C)CCCCC12 (stereo partly specified) | . | . | . | . | . | -10%
O=P(c1ccccc1)(c1ccccc1)c1nc(-c2ccc(Cl)cc2)oc1N1CCOCC1 | 10µM* | -88* | 0% | . | . | -24%
SMILES | HCV inh | HCMV inh | Sm TGR inh | Vaccinia Venus | VACV mCherry inh | FMDV antiviral
COc1cc(CN2CCNC(=O)C2CC(=O)N2CCCN(C(C)=O)CC2)cc(OC)c1 (stereo unspecified) | 20% | . | 32µM* | -4% | -7% | -5%
CCCC(=O)N1CCN(c2ccc(NC(=O)c3ccc(Br)o3)cc2)CC1 | -5% | -10 | -3% | -23% | . | 0%
O=S(=O)(Nc1ccc(O)c(Sc2nc3ccccc3s2)c1)c1ccc(F)cc1 | 4% | 19 | -18% | -20% | -2% | ?
CC(C)(C)c1ccc(S(=O)(=O)N2CCC(c3ccncc3)CC2)cc1 | . | -83* | -7% | -29% | ? | ?
COC(=O)n1c(=O)oc2ccccc21 | 3% | 73 | -4% | -31% | . | -9%
CCN(CC)S(=O)(=O)c1ccc(C(=O)C(C#N)c2ccccn2)cc1 (stereo unspecified) | 10µM* | ? | 1% | 4% | -6% | .
CC1(c2cnc(Nc3ccccc3)s2)CCC(=O)O1 (stereo unspecified) | -14% | 5 | -3% | -2% | i | 17%
O=C1c2cccc(OCC(=O)N3CCCc4ccccc43)c2CCN1Cc1cccnc1 | ? | -61* | -12% | -29% | ? | 28µM*
COc1ccc(C(=O)c2oc3ccccc3c2NC(C)=O)cc1 | 6.3µM* | 3 | -4% | -26% | -13% | -23%
S=C(NCc1ccco1)N1CCN(c2cccc(Cl)c2)CC1 | ? | -17 | -4% | . | . | 0%
Cc1cccc(C)c1OP(N)(=O)OCC(F)(F)F (stereo unspecified) | 16% | -15 | 7% | -5% | i | 9%
Cc1ccc(C)n1-c1ccc(C(=O)/C=C/N(C)C)cc1 | ? | 24 | 32µM* | -16% | -1% | 11%
CC(C)c1ccc(NC(=O)Nc2cnccn2)cc1 | ? | 51 | -17% | -20% | -27% | -7%
COc1ccc(OCCCC(=O)OCC(=O)c2ccc3c(c2)NC(=O)CO3)cc1 | 6% | -20 | 45µM* | 4% | ? | -17%
CC1CC1C(=O)OCC(=O)NCc1ccc(Cl)cc1Cl (stereo unspecified) | 15% | 22 | 0% | -9% | i | 20%
N/C(=N\OC(=O)c1cc(Cl)ccc1Cl)c1ccccn1 | 11µM* | -15 | -13% | . | . | -15%
CCOc1ccccc1Nc1nc(-c2ccc(C)cc2)c(CC(=O)O)s1 | . | 63 | 40µM* | -5% | i | 31%
Cc1ccc(-c2nc(S(=O)(=O)c3ccc(C)cc3)c(N3CCN(c4ccccc4)CC3)o2)cc1 | . | 0 | 2% | -8% | i | -25%
N#Cc1c(NC(=O)CSc2nnc(-c3ccco3)n2-c2ccccc2)sc2c1CCC2 | -16% | -39 | 56µM* | -26% | . | ?

Source: PubChem BioAssay
